Assay [1] is described as follows: BSK_CASM3C_SRB: Viability Assessment in the BioMAP Diversity Plus: CASM3C Assay (AID 2283050).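 Note: total protein by SRB staining as cytotoxicity measure in parallel cultures.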 Particulars: primary human coronary artery smooth muscle cells.
Read-out in assay [2]: Tissue Factor, F3 (gene 2152)
Kind of assay: BSK_CASM3C_TissueFactor: BioMAP Diversity Plus: CASM3C Assay for Tissue Factor Biomarker Activity (AID 2283052).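 Note: cell surface tissue factor protein level read by ELISA.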 As to conditions: primary human coronary artery smooth muscle cells; actives raise or lower the signal.

Read-out in assay [3]: Interferon-gamma inducible Protein 10 (IP10), CXCL10 (gene 3627)
The assay can be described thus: BSK_hDFCGF_IP10: BioMAP Diversity Plus: hDFCGF Assay for Interferon-gamma inducible Protein 10 (IP10) Biomarker Activity (AID 2283053). As to conditions: primary human foreskin fibroblasts; actives raise or lower the signal. In outline:
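ELISA read-out of IP-10 (CXCL10) from primary human skin fibroblasts, 24 h after compound addition. Gain or loss of signal versus DMSO baseline, bidirectional curve fitting.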

Read-out in assay [4]: Epidermal growth factor receptor (EGFR), EGFR (gene 1956)
Kind of assay: BSK_hDFCGF_EGFR: BioMAP Diversity Plus: hDFCGF Assay for Epidermal growth factor receptor (EGFR) Biomarker Activity (AID 2283057). Particulars: primary human foreskin fibroblasts; actives raise or lower the signal. Summed up: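 ELISA readout of EGFR on human dermal fibroblasts (primary foreskin cells), 24 h post-dosing; bidirectional curve fit vs DMSO baseline, gain or loss of signal scored.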

Read-out in assay [5]: Interleukin-8 (IL8), CXCL8 (gene 3576)
Kind of assay: BSK_hDFCGF_IL8: BioMAP Diversity Plus: hDFCGF Assay for Interleukin-8 (IL8) Biomarker Activity (AID 2283058). Particulars: primary human foreskin fibroblasts; actives raise or lower the signal. Summed up:
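Fibroblast monolayers (human foreskin, hDFCGF) received test chemical for 24 h before ELISA detection of IL-8; either increases or decreases relative to DMSO count as activity.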

Assay [6] is described as follows: BSK_hDFCGF_Proliferation: Cell Proliferation Assessment in the BioMAP Diversity Plus: hDFCGF Assay (AID 2283059).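 Note: curves fitted for both rise and fall of signal versus DMSO baseline.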 As to conditions: primary human foreskin fibroblasts. In outline: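 This proliferation readout used SRB total-protein staining of human foreskin fibroblasts […], normalized to DMSO with bidirectional curve fitting.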
A short description of assay [7]: BSK_hDFCGF_SRB: Viability Assessment in the BioMAP Diversity Plus: hDFCGF Assay (AID 2283061).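 Note: cells exposed to compound for 24 h before the read.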 Particulars: primary human foreskin fibroblasts. In outline: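 SRB-based viability read on primary human skin fibroblasts at 24 h: TCA fixation, 0.1% dye, 560 nm. Gain or loss of signal is fitted against the DMSO negative control.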
Read-out in assay [8]: TIMP metallopeptidase inhibitor 1 (TIMP1), TIMP1 (gene 7076)
The assay can be described thus: BSK_hDFCGF_TIMP1: BioMAP Diversity Plus: hDFCGF Assay for TIMP metallopeptidase inhibitor 1 (TIMP1) Biomarker Activity (AID 2283062). As to conditions: primary human foreskin fibroblasts; actives raise or lower the signal. In outline: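 Bidirectional curve fitting against DMSO baseline yielded this endpoint, based on ELISA detection of TIMP-1 in primary human foreskin fibroblasts exposed to compound for 24 h.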

Read-out in assay [9]: Matrix Metallopeptidase 1 (MMP1), MMP1 (gene 4312)
The assay can be described thus: BSK_hDFCGF_MMP1: BioMAP Diversity Plus: hDFCGF Assay for Matrix Metallopeptidase 1 (MMP1) Biomarker Activity (AID 2283064). As to conditions: primary human foreskin fibroblasts; actives raise or lower the signal. In outline: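 ELISA read-out of MMP1 from human foreskin fibroblasts (primary skin cells), 24 h post-dose. Gain or loss of signal was fitted bidirectionally versus DMSO negative control; cytotoxicity was checked by SRB in parallel cultures.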

Read-out in assay [10]: Vascular cell adhesion molecule 1 (VCAM1), VCAM1 (gene 7412)
Kind of assay: BSK_hDFCGF_VCAM1: BioMAP Diversity Plus: hDFCGF Assay for Vascular cell adhesion molecule 1 (VCAM1) Biomarker Activity (AID 2283065).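 For AC50: VCAM-1 protein level quantified by ELISA after 24 h chemical exposure.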 As to conditions: primary human foreskin fibroblasts; actives raise or lower the signal. In outline: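 Measured after 24 h chemical treatment of primary human skin fibroblasts, VCAM-1 was detected by ELISA and concentration-response analysed in both directions versus DMSO vehicle.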

Read-out in assay [11]: Interferon-gamma inducible Protein 10 (IP10), CXCL10 (gene 3627)
The assay can be described thus: BSK_KF3CT_IP10: BioMAP Diversity Plus: KF3CT Assay for Interferon-gamma inducible Protein 10 (IP10) Biomarker Activity (AID 2283068). As to conditions: primary human keratinocytes with fibroblasts; actives raise or lower the signal. Summed up:
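Signal is secreted/surface IP-10 by ELISA in a human primary skin co-culture of keratinocytes and foreskin fibroblasts, taken 24 h post-dosing; DMSO served as negative control.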

Read-out in assay [12]: Transforming growth factor beta 1 (TGFb1), TGFB1 (gene 7040)
Kind of assay: BSK_KF3CT_TGFb1: BioMAP Diversity Plus: KF3CT Assay for Transforming growth factor beta 1 (TGFb1) Biomarker Activity (AID 2283072). Particulars: primary human keratinocytes with fibroblasts; actives raise or lower the signal. In outline:
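Read-out: ELISA for TGF-b1 in keratinocyte/foreskin fibroblast human skin co-culture, 24 h after dosing; bidirectional curve fit vs DMSO baseline; gain or loss of signal scored.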

Read-out in assay [13]: urokinase plasminogen activator (uPA), PLAU (gene 5328)
Kind of assay: BSK_KF3CT_uPA: BioMAP Diversity Plus: KF3CT Assay for urokinase plasminogen activator (uPA) Biomarker Activity (AID 2283075). As to conditions: primary human keratinocytes with fibroblasts; actives raise or lower the signal. In outline: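 Skin co-culture (keratinocytes + foreskin fibroblasts), human primary; 24 h post-dose; uPA by ELISA; gain/loss fit vs DMSO baseline.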

Read-out in another assay: CD40, CD40 (gene 958)
Kind of assay: BSK_LPS_CD40: BioMAP Diversity Plus: LPS Assay for CD40 Biomarker Activity (AID 2283076). Particulars: primary human HUVEC with PBMC; actives raise or lower the signal. Summed up:
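Using a multiplexed primary human co-culture (umbilical vein endothelium plus PBMC), CD40 was read by ELISA 24 h after dosing, with cytotoxicity tracked by sulforhodamine B staining of parallel cultures and activity fitted bidirectionally versus DMSO.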

Read-out in assay [14]: E-selectin (Homo sapiens) (UniProt P16581)
Kind of assay: BSK_LPS_Eselectin: BioMAP Diversity Plus: LPS Assay for Eselectin Biomarker Activity (AID 2283077). As to conditions: primary human HUVEC with PBMC; actives raise or lower the signal. Summed up: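 Dose chemical onto LPS-driven HUVEC/PBMC co-culture; after 24 h, run ELISA for E-selectin; fit up- and down-going responses relative to DMSO control.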

Read-out in assay [15]: Interleukin-8 (IL8), CXCL8 (gene 3576)
The assay can be described thus: BSK_LPS_IL8: BioMAP Diversity Plus: LPS Assay for Interleukin-8 (IL8) Biomarker Activity (AID 2283078). Particulars: primary human HUVEC with PBMC; actives raise or lower the signal. In outline:
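In this LPS system, chemical-treated human umbilical vein endothelium/PBMC co-cultures were harvested at 24 h for IL-8 ELISA.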

Assay [16] in a line: BSK_LPS_SRB: Viability Assessment in the BioMAP Diversity Plus: LPS Assay (AID 2283079).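 Note: total protein by sulforhodamine B absorbance as a cytotoxicity measure; measured one day after compound addition; fitted in both directions against DMSO so loss or gain of signal counts.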 Particulars: primary human HUVEC with PBMC. In outline:
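Cytotoxicity endpoint in human endothelial–PBMC co-culture: 24 h exposure, then SRB (0.1%) staining, 560 nm read.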

Read-out in assay [17]: Interleukin-1 alpha (IL1a), IL1A (gene 3552)
Kind of assay: BSK_LPS_IL1a: BioMAP Diversity Plus: LPS Assay for Interleukin-1 alpha (IL1a) Biomarker Activity (AID 2283080). Particulars: primary human HUVEC with PBMC; actives raise or lower the signal. In outline: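 Primary human HUVEC and PBMC co-culture stimulated with LPS is dosed and harvested at 24 h. Both increases and decreases in ELISA-measured IL-1a are scored relative to DMSO.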

Read-out in assay [18]: Monocyte Chemoattractant Protein-1 (MCP1), CCL2 (gene 6347)
The assay can be described thus: BSK_LPS_MCP1: BioMAP Diversity Plus: LPS Assay for Monocyte Chemoattractant Protein-1 (MCP1) Biomarker Activity (AID 2283081).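 For AC50: secreted MCP-1 protein quantified by ELISA in culture supernatant.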 Particulars: primary human HUVEC with PBMC; actives raise or lower the signal. Summed up: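 Values derive from bidirectional fitting against DMSO of ELISA-measured MCP-1 in a human primary endothelial and mononuclear cell co-culture, 24 h after chemical addition under LPS activation.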

Assay [19] in a line: BSK_LPS_PGE2: BioMAP Diversity Plus: LPS Assay for Prostaglandin E2 (PGE2) Biomarker Activity (AID 2283082).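 For AC50: secreted prostaglandin E2 measured by ELISA in LPS-stimulated co-culture.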 As to conditions: primary human HUVEC with PBMC; actives raise or lower the signal. In outline: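 ELISA read-out of PGE2 from human umbilical vein endothelial cells co-cultured with peripheral blood mononuclear cells under LPS, 24 h post-dose. Gain or loss of signal scored relative to DMSO baseline.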

Molecules are shown by their SMILES. Values joined by “and” are separate entries in the source; they are usually repeats but may differ in a detail not shown here. Equal entries are not always repeated. Some structures have more than one record in an assay (separate samples or runs), and their calls can disagree. Active and inactive are the calls of the source. Rule for the calls: active = hit-call score of the fitted dose curve at least 0.9, where 1 is the maximum; inactive = score below 0.9.

Sequence of E-selectin (Homo sapiens) (P16581 whole entry, looked up): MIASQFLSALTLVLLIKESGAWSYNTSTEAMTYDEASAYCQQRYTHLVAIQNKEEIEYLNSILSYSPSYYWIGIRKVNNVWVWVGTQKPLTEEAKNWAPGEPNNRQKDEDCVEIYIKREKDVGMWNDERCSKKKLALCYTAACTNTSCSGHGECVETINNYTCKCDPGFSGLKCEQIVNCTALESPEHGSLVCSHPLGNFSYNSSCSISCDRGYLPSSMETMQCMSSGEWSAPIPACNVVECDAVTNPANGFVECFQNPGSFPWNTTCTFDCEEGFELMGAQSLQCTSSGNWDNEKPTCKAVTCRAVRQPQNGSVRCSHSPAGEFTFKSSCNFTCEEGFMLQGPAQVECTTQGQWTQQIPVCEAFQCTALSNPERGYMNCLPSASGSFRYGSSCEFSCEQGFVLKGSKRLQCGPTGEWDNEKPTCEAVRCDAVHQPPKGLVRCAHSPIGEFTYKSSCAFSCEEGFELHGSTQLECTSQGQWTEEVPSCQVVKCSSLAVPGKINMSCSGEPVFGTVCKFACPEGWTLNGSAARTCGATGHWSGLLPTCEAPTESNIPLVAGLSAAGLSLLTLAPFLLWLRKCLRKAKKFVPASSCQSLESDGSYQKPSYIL

Turning to `O=C(O)CCCc1ccc(N(CCCl)CCCl)cc1`, the AC50 in assay [1] is 24.8 µM (active) and 20 µM (active); in [2], 15.2 µM (active) and 5.57 µM (active); in assay [6], 6.32 µM (active) and 5.54 µM (active); in [11], 31.9 µM (active) and 36.2 µM (active); in assay [12], 29.8 µM (active); in the assay with CD40, CD40 (gene 958), 20 µM (active). The AC50 is 20 µM (active) in assay [14]; 25.4 µM (active) in assay [15]; 20 µM (active) in [16]; 34.8 µM (active) and 20 µM (active) in assay [17]; 20 µM (active) in assay [18]. The result in [3], in assay [4], in assay [5], in assay [7], in [8] and in [9] was inactive. The result in [10], in [12], in assay [13], in assay [14], in assay [15] and in assay [19] was inactive.
As to `Cc1ccc(OP(=O)(Oc2ccc(C)cc2)Oc2ccc(C)cc2)cc1` (tested in a mixture with another compound), the result in [1], in assay [2], in assay [3], in [4], in [5] and in assay [8] was inactive. Besides, the outcome in assay [9], in [10], in assay [11], in assay [13], in assay [14] and in [18] was inactive. Besides, in assay [19], the outcome was inactive. The AC50 in assay [6] was 20 µM (active); in assay [7] it was 23.2 µM (active); in assay [12], 4.81 µM (active); with CD40, CD40 (gene 958), 7.66 µM (active); in [15], 11.8 µM (active); in [16] it was 20 µM (active). Further, the concentration at half-maximal activity (AC50) in [17] is 4.74 µM (active).
`O=[N+]([O-])C=Cc1ccccc1`: the AC50 was 20 µM (active) in assay [1]; 20 µM (active) in assay [2]; 2.63 µM (active) in assay [3]; 4.35 µM (active) in assay [5]; 0.596 µM (active) in [6]; 20 µM (active) in assay [7]. For the same molecule, the AC50 is 13 µM (active) in [8]; 3.96 µM (active) in [9]; 1.41 µM (active) in assay [10]; 6.18 µM (active) in assay [11]; 3.05 µM (active) in [12]; 10.2 µM (active) in assay [13]. Further, the AC50 was 5.97 µM (active) in the assay with CD40, CD40 (gene 958); 15.3 µM (active) in assay [14]; 20 µM (active) in assay [15]; 11 µM (active) in assay [16]; 8.05 µM (active) in assay [17]; 10.3 µM (active) in [18]. For the same molecule, in assay [19], the AC50 was 5.81 µM (active). Moreover, the outcome in assay [4] was inactive.

As usually defined, the AC50 is the concentration giving half of the maximal activity seen.

The values above are taken from PubChem BioAssay (EPA / NIEHS).
